High-throughput results deposited in PubChem BioAssay by National Center for Advancing Translational Sciences (NCATS).
A selection: hits, their analogues and other compounds. The true share with any hit is near 5.7%.
HT1080 IDH1KD tx: HT-1080 IDH1 knockdown cell toxicity (counter line) | 360,000 compounds, 2% hits | HT-1080 IDH1 knockdown viability, ATP luminescence, 48 h | Potency, µM (doses to about 46.1 µM), usual class: cytotoxic
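HT-1080-IDH1KD cells (IDH1 knocked down), 750/well in RPMI with 5% FBS, treated with compound 48 h at 37 degrees C. Viability by CellTiter-Glo luminescence, normalised to DMSO and no-cell wells; concentration-response curves classed.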
KB-V1 MDR tox: KB-V1 MDR subline cytotoxicity | 400,000 compounds, 3.4% hits | Potency, µM (top dose mostly 46.1 µM), actives largely listed as cytotoxic | KB-V1 MDR cells viability, CellTiter-Glo, 72 h; also: nearly all actives have a fitted effect of over 60% in size
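KB-V1 MDR subline cells in DMEM (phenol-red free, 10% FBS) exposed to compounds in qHTS concentration series for 72 h at 37 degrees C. Viability read by CellTiter-Glo luminescence; concentration-effect curves fitted after normalization and correction.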
KB-3-1 cytotox: kills parental KB-3-1 adenocarcinoma cells; KB-3-1 viability, CellTiter-Glo ATP luminescence, 72 h; Potency, µM (doses to about 46.1 µM), hits mostly cytotoxic; 400,000 compounds, 1.4% hits; AID 1347075; also: nearly all actives have a fitted effect of over 60% in size
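Cytotoxicity in the drug-sensitive parental line KB-3-1 was scored as loss of CellTiter-Glo luminescence following 72 h incubation with compound. Values come from curve fitting of normalized concentration-response data.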
HT1080-NT tox: kills 2HG-producing HT-1080-NT fibrosarcoma cells | Potency, µM (titrated, usually from 46.1 µM), hits mostly cytotoxic | 360,000 compounds, 1.6% hits | HT-1080-NT fibrosarcoma viability, CellTiter-Glo ATP luminescence, 48 h;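 also: NT is the 2HG producing partner of a matched IDH1 knockdown line; nearly all actives have a fitted effect of over 55% in size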
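HT-1080-NT; 750 cells/well; 5% FBS RPMI; 48 h compound, 37 degrees C; CellTiter-Glo luminescence; curve fitting and curve-class assignment.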
Numbers stand for hits; . = inactive; ? = inconclusive; / = no result given; ! = repeats disagree; [ ] = remark or other dose. Calls follow the shape of the dose curve; as a rule, active = well fitted curve in the direction sought with a large enough effect; inconclusive = small, poorly fitted or top-dose-only effect, or another doubt; inactive = no such curve, though single readings can be large; an effect the other way counts as inactive or inconclusive.

SMILES	HT1080 IDH1KD tx	KB-V1 MDR tox	KB-3-1 cytotox	HT1080-NT tox
COCCCNC(=O)C[C@@H]1C[C@@]2(C(=O)OC)CCCCC=C2N(Cc2ccc3c(c2)OCO3)C1=O	.	?	.	.
O=C(OCc1cc(Cl)cc2c1OCOC2)c1cccnc1Cl	.	.	.	.
CC(Oc1ccc(F)cc1)C(=O)Nc1ccc(N2CCOCC2)cc1N1CCOCC1 (configuration not stated)	.	.	.	.
CCCCN(CCCC)S(=O)(=O)c1ccc(NC(=O)c2ccc([N+](=O)[O-])cc2Cl)cc1	?	16µM	?	.
Cc1onc(-c2ccccc2Cl)c1C(=O)N1CCCC1	.	.	.	.
CCn1cnc2c(=O)oc3ccc(S(=O)(=O)N4CCN(c5cc(C)ccc5C)CC4)cc3c21	/	.	.	/
COc1ccc(-c2[nH]c3ccccc3c2SCCNC(=O)c2ccc(S(=O)(=O)N(C)C)cc2)cc1	/	.	?	/
OC(CN1CCCCC1)Cn1c2ccccc2c2cc(Br)ccc21 (configuration not stated)	?	16µM	?	23µM
Cc1cccc(NC(=O)Cn2nnc(C(=O)NCc3cccs3)c2N)c1	/	.	.	/
Nc1c(Cl)ncnc1N/N=C/c1ccc2ccccc2n1	?	.	20.6µM	?
CCCCc1c(-c2cccc(Br)c2)ncn1CCc1ccccc1OC	?	10µM	?	15µM
O=c1[nH]c(=O)n([C@H]2C[C@@H](O)[C@@H](CO)O2)cc1F	/	.	?	/
COc1ccc(Nc2nc(-c3c[nH]c4ccccc34)cs2)cc1	.	.	?	.
CCN(CC)C(=O)c1oc2ccc(S(=O)(=O)N3CCCCCC3)cc2c1C	.	13µM	.	?
O=C(CC[C@H]1O[C@@H](n2ccc(=O)[nH]c2=O)[C@H](O)[C@@H]1O)N[C@H](Cc1ccccc1)C(=O)NCC1CCCCC1	.	.	.	?
O=C(NCC1CCCO1)c1cc2n(n1)C(C(F)(F)F)CC(c1ccc(Br)cc1)N2 (configuration not stated)	.	8.2µM	.	.
Cc1ccc(-n2c(N)c(S(=O)(=O)c3ccccc3)c3nc4ccccc4nc32)cc1	.	.	.	.
O=C(COC(=O)CCCNC(=O)c1ccc(Cl)cc1)NCc1ccccc1Cl	.	.	.	.
CCOC(=O)c1oc2ccc(S(=O)(=O)N3CCOCC3)cc2c1C	.	.	.	.
Cc1oc(-c2ccc3c(c2)OCCO3)cc1C(=O)O	?	15µM	?	?
Fc1ccc(-c2nc3ccncc3[nH]2)cc1	.	.	.	.
CC(C)c1ccccc1NC(=O)Cn1c(-c2ccccc2Cl)nc2ccccc21	.	?	.	.
Cc1ccc(C(=O)NC2CC(C)(C)NC(C)(C)C2)cc1	.	.	.	.
CC(C)OCCCNC(=O)c1cccc(NC(=O)c2ccccc2)c1	.	16µM	.	.
COc1ccc(OC)c(CCNC(=O)C(C)n2c(C)c3cnn(-c4ccccc4)c(=O)c3c2C)c1 (configuration not stated)	/	?	.	/
SMILES	HT1080 IDH1KD tx	KB-V1 MDR tox	KB-3-1 cytotox	HT1080-NT tox
COc1ccc2c(c1)sc1ncc(C(=O)NCc3ccc(Cl)cc3)c(=O)n12	/	.	.	/
CCOC(=O)c1c(-c2ccc(C)o2)csc1NC(=S)NC(=O)N(C)C	13µM	.	.	10µM
Cc1nc2ccccc2n1CC(=O)NC1CCCCCC1	?	15µM	?	?
O=C1c2cccc(NCCCNCCO)c2C(=O)c2cccc(NCCCNCCO)c21	16.4µM	?	?	?
CNc1c(Br)cc(C(O)C2=CCc3ccccc32)cc1Br (configuration not stated)	/	.	.	/
CC1(C)C2CCC1(C)C(SC(=N)N)C2 (configuration not stated)	.	18.4µM	.	.
CCCCCc1c(-c2cccc(F)c2)ncn1CCc1ccccc1OC	?	8.2µM	?	?
CC(=O)c1ccc(NC(=O)CN2C(=O)CCc3ccccc32)cc1	/	.	.	/
COc1ccccc1Nc1nc(-c2ccccc2F)nc2ccccc12	/	8.2µM	?	/
O=c1[nH]cnc2c1ccn2C1OC(CO)C(O)C1O (configuration not stated)	/	16µM	15µM	/
C=CCC[C@@H](Cc1ccc(F)cc1)C(=O)OC[C@@H](NC(=O)[C@@H](CC=C)CC(=O)N(CCO)Cc1ccccc1)c1ccccc1	?	?	?	20.6µM
CCOC(=O)c1sc(NC(=O)Nc2cccc(Cl)c2)cc1C	?	13µM	?	?
CC(C)CCn1c(NCCc2ccccc2)nc2c1c(=O)n(C)c(=O)n2C	?	13µM	?	.
COC(=O)[C@@]12C[C@@H](CC(=O)NCc3cccc4ccccc34)C(=O)N(Cc3ccco3)C1=CCC(C)(C)C2	?	20.6µM	.	?
CN(C)CCCN(C(=O)c1cc2cc([N+](=O)[O-])ccc2s1)c1nc2cc3c(cc2s1)OCCO3	?	18µM	?	?
CCC(=O)NC(c1ccc(OC)cc1)c1cc(Cl)c2cccnc2c1O (configuration not stated)	?	.	?	.
COc1ccc(N2CCN(C(c3ccccc3)c3nnc(-c4ccccc4Cl)o3)CC2)cc1 (configuration not stated)	/	.	.	/
O=C(NC1CCCc2ccccc21)C1CCN(c2c3c(nc4ncnn24)CCC3)CC1 (configuration not stated)	.	21µM	.	.
CCOC(=O)C(C)Nc1ncnc2onc(C)c12 (configuration not stated)	/	.	.	/
Cc1cc(C(=O)CSc2nc3ccc(Cl)cc3[nH]2)c(C)n1C	.	21µM	.	.
C=CCNc1nc2c(c(=O)n(C)c(=O)n2C)n1CCCCCC	.	1.5µM	1.5µM	.
C/C(=N\NC(=O)Cc1c[nH]c2ccccc12)c1ccc2ccccc2c1	16.4µM	?	.	?
Cc1ccc(Cc2c(C)nn(-c3nc(C)c(C(=O)N4CCCCC4C)s3)c2C)cc1 (configuration not stated)	/	.	.	/
COC(=O)[C@@]12C[C@@H](CC(=O)NCc3ccccc3)C(=O)N(Cc3ccc4c(c3)OCO4)C1=CCC(C)(C)C2	?	20.6µM	?	?
O=C(OCn1ncc(Br)c(Br)c1=O)c1ccccc1Cl	6.51µM	5.8µM	18.4µM	8.2µM
SMILES	HT1080 IDH1KD tx	KB-V1 MDR tox	KB-3-1 cytotox	HT1080-NT tox
CCC(NC(=O)c1ccc2nc(Cc3ccc(OC)cc3)oc2c1)c1ccncc1 (configuration not stated)	21µM	.	?	?
COC(=O)[C@@]12C[C@@H](CC(=O)N3CCCC3)C(=O)N(Cc3cccc4ccccc34)C1=CCC(C)(C)C2	.	13µM	?	?
Cc1cc(-c2nc3ccccc3s2)ccc1N	.	18.4µM	?	.
CCN(CC)S(=O)(=O)c1cccc(NC(=O)c2cncc(Br)c2)c1	.	.	.	.
COc1ccc(Nc2nc(-c3ccc(C)cc3)nc3ccccc23)c(OC)c1	/	.	.	/
CC(=O)c1ccc(N2CCN(c3ccc(C(F)(F)F)cn3)CC2)cc1	.	7.3µM	?	.
C/C(=N\NC(=O)c1ccccc1O)c1c(O)cc(C)oc1=O	10µM	?	.	?
N=C1S/C(=C\c2cccc3ccccc23)C(=O)N1c1ccc(F)cc1	.	7.3µM	7.3µM	?
COc1ccccc1CNC(=O)Cc1csc(NC(=O)Nc2ccccc2OC)n1	.	?	.	.
